Data on 18 compounds can be found in PubChem BioAssay (NCATS).

Each structure is given as a SMILES string. Where “and” joins values, the source holds several entries; their conditions need not be identical. Equal entries are not always repeated. Records with an inconclusive call do not appear. A number with no mark means an inactive call. Calls of active or inactive are those of the source. The call rests on the fitted dose curve; in most records, active means well fitted curve in the direction sought with a large enough effect; inconclusive means small, poorly fitted or top-dose-only effect, or another doubt; inactive means no such curve, though single readings can be large; an effect the other way counts as inactive or inconclusive.

Assay [1] is described as follows: Viability qHTS for spleen associated tyrosine kinase inhibitor (SYKi) drug resistant MV4-11 cells (AID 1963824). Further: nearly all actives have a fitted effect of over 35% in size. The following applies: SYKi-resistant MV4-11 viability, CellTiter-Glo, 72 h; series mostly up to 45 µM. The essentials: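 SYK inhibitor-resistant MV4-11 AML cells, 500 per well, added to predispensed compounds and incubated 72 hr at 37 C, 5% CO2. Viability measured by CellTiter-Glo luminescence after 10 min at room temperature.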

Assay [2] in a line: Quantitative highthroughput screen to assess conditional lethalithy of NOMO1 cells grown in RPMI1640 with untreated serum (RPMI+s) (AID 1963876). Further: nearly all actives have a fitted effect of over 35% in size.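 On Viability: 100% = DMSO wells and 0% = empty wells without cells.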 The note with it: NOMO1 AML cells in RPMI+serum, CellTiter-Glo viability, 48 h; series mostly up to 45.8 µM. In short, it runs like this: (§1)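 Each medium arm—HPLM with 10% dialyzed FBS, or RPMI1640 with 5 mM glucose and 10% untreated or dialyzed FBS—was screened against an 11-point, 3-fold compound titration for 48 h at 37 °C, with CellTiter-Glo luminescence as endpoint.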
Background: ATP-based viability assays read luminescence as a measure of living cells.

Assay [3] can be described thus: Quantitative highthroughput screen to assess conditional lethalithy of NOMO1 cells grown in RPMI1640 with dialyzed fetal bovine serum (RPMI+ds) (AID 1963877). Further: nearly all actives have a fitted effect of over 30% in size.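 On Viability: 100% = DMSO control wells and 0% = empty wells.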 The following applies: NOMO1 in RPMI+dialyzed FBS viability, ATP luminescence, 48 h; series mostly up to 45.8 µM. In short, it runs like this:
as §1

Assay [4] in a line: Quantitative highthroughput screen to assess conditional lethalithy of NOMO1 cells grown in Human Plasma-Like Medium with dialyzed fetal bovine serum (HPLM+ds) (AID 1963878). Further: nearly all actives have a fitted effect of over 35% in size.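 On Viability: 100% = DMSO wells and 0% = empty wells on each plate.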 The following applies: NOMO1 AML cells in HPLM+ds, CellTiter-Glo viability, 48 h; series mostly up to 45.8 µM. In short, it runs like this: as §1
Assay [5] is described as follows: Quantitative highthroughput screen to assess conditional lethalithy of P12 Ichikawa cells grown in Human Plasma-Like Medium with dialyzed fetal bovine serum (HPLM+ds) (AID 1963879). Further: nearly all actives have a fitted effect of over 35% in size. The note with it: ATP luminescence, 48 h; Potency: viability; series mostly up to 45.8 µM. The essentials:
as §1

The nature of assay [6]: Quantitative highthroughput screen to assess conditional lethalithy of P12 Ichikawa cells grown in RPMI1640 with dialyzed fetal bovine serum (RPMI+ds) (AID 1963880). Further: nearly all actives have a fitted effect of over 35% in size.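 On Viability: 100% = DMSO wells and 0% = empty wells on each plate.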 The following applies: ATP luminescence, 48 h; Potency: P12-Ichikawa viability; series mostly up to 45.8 µM. The essentials: as §1
A short description of assay [7]: Quantitative highthroughput screen to assess conditional lethalithy of SEM cells grown in Human Plasma-Like Medium with dialyzed fetal bovine serum (HPLM+ds) (AID 1963882). Further: nearly all actives have a fitted effect of over 35% in size. The following applies: SEM B-ALL cells in HPLM+ds, CellTiter-Glo viability, 48 h; series mostly up to 45.8 µM. In short, it runs like this:
as §1

The nature of assay [8]: Quantitative highthroughput screen to assess conditional lethalithy of SEM cells grown in RPMI1640 with unreated serum (RPMI+s) (AID 1963883). Further: nearly all actives have a fitted effect of over 35% in size.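 On Viability: 100% = DMSO wells and 0% = empty wells without cells.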 The note with it: SEM B-ALL cells, CellTiter-Glo viability, 48 h; series mostly up to 45.8 µM. In short, it runs like this: as §1
Assay [9] in a line: Quantitative highthroughput screen to assess conditional lethalithy of SEM cells grown in RPMI1640 with dialyzed fetal bovine serum (RPMI+ds) (AID 1963884). Further: nearly all actives have a fitted effect of over 35% in size.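 On Viability: 100% = DMSO control wells and 0% = empty wells without cells.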 The note with it: SEM B-ALL cells, RPMI+dialyzed FBS, CellTiter-Glo viability, 48 h; series mostly up to 45.8 µM. The essentials: as §1
Assay [10] in a line: Cellular viability qHTS for adrenocortical cancer (ACC) cell line NCI-H295R (AID 1963990). Further: nearly all actives have a fitted effect of over 60% in size. The following applies: CellTiter-Glo ATP luminescence, 48 h; series mostly up to 46.1 µM. In short, it runs like this: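 Readout: CellTiter-Glo luminescence, 20 min RT. Exposure: 48 h, 37C/5% CO2. Cells: NCI-H295R, ITS-DMEM serum-free. Range: up to 46 uM. Analysis: 4PL fit, IC50 plus efficacy.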
(In general: qHTS replaces the single test concentration by a dilution series.)

Assay [11] can be described thus: Quantitative highthroughput screen to assess conditional lethalithy of P12 Ichikawa cells grown in RPMI1640 with untreated serum (RPMI+s) (AID 1963881). Further: nearly all actives have a fitted effect of over 35% in size.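 On Viability: 100% = DMSO wells and 0% = empty wells without cells.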 The following applies: ATP luminescence, 48 h; Potency: viability; series mostly up to 45.8 µM. The essentials:
as §1

The nature of assay [12]: Cellular viability qHTS for adrenocortical cancer (ACC) cell line SW-13 (AID 1963989). Further: nearly all actives have a fitted effect of over 65% in size.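 On activity (max response): cells grown in serum-free medium with ITS supplement; on the % scale 0 is the no-effect control and ±100 the full control effect.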 The following applies: SW-13 ACC cells viability, CellTiter-Glo, 48 h; activity (max response): active compounds read low. The essentials:
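Compound titrations (up to 46 uM final, in DMSO) were applied to SW-13 cells for 48 h at 37C/5% CO2. Reading used CellTiter-Glo after 20 min at room temperature; fitted curves yielded IC50 and efficacy.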
Potency means the concentration at half of the fitted maximal effect.

`CNC(=O)c1ccc(C)c(-n2c(C)cc(OCc3ccc(F)cc3F)c(Br)c2=O)c1`: in assay [1], the Potency is 8.2 µM (active). The Potency result in assay [2], in assay [3], in assay [4], in assay [5], in assay [6] and in assay [7] was “inactive” throughout. The Potency result in assay [8], in assay [9] and in assay [10] was “inactive” in each case.

For the compound `CN(C)c1ccc2nc3ccc(=[N+](C)C)cc-3sc2c1`, the Potency in assay [1] is 372 nM (active) and 841 nM (active); in assay [2] it was 8.33 µM (active); in [3], 6.62 µM (active); in assay [4] it was 8.33 µM (active); in [6], 7.43 µM (active); in [11], 5.9 µM (active). Moreover, the Potency in assay [7] was 9.35 µM (active); in assay [12] it was 7.08 µM (active) and 4.11 µM (active); in [10] it was 8.91 µM (active) and 8.2 µM (active).

In the case of `CN1CCC(=C2c3ccccc3C=Cc3ccccc32)CC1`, the Potency is 18.8 µM (active) in [1], 25.1 µM (active) in assay [12] and 3.98 µM (active) in [10]. Further, the Potency result in [2], in assay [3], in assay [4], in [5], in [11] and in assay [7] was “inactive” each time. The Potency entry in [8] was “inactive”.

Take `CNC(=O)c1nn(C)c2c1C(C)(C)Cc1cnc(Nc3ccc(N4CCN(C)CC4)cc3)nc1-2`: the Potency in assay [1] was 82 nM (active) and 209 nM (active); in assay [2], 16.6 µM (active); in [3] it was 14.8 µM (active); in [4], 8.33 µM (active); in assay [7], 0.264 µM (active); in assay [8] it was 0.372 µM (active). In addition, the Potency in assay [9] is 0.418 µM (active); in assay [12], 5.01 µM (active); in assay [10], 14.1 µM (active).

`CN1CCC(CNc2ccc3ncc(-c4cccc(OC(F)(F)F)c4)n3n2)CC1`: the Potency was 41.1 nM (active) and 132 nM (active) in [1]; 23.5 µM (active) in [2]; 23.5 µM (active) in assay [3]; 18.7 µM (active) in assay [4]; 5.9 µM (active) in assay [7]; 4.69 µM (active) in assay [8]. Further, the Potency is 15.8 µM (active) in assay [12] and 8.91 µM (active) in assay [10].

For the compound `COc1cc([C@@H](CC(=O)O)c2ccc(C)c(CN3C[C@@H](C)Oc4ccccc4S3(=O)=O)c2)cc2nnn(C)c12`, the Potency in [1] was 7.42 µM (active); in assay [5], 8.31 µM (active); in assay [6], 18.6 µM (active); in assay [11] it was 14.8 µM (active). Further, the Potency result in [2], in [3] and in [10] was “inactive” in each case.

On to `OCCn1cc(-c2cnc3nnn(Cc4ccc5ncccc5c4)c3n2)cn1`, for which the Potency in assay [1] is 20.9 µM (active). In addition, the Potency result in assay [2], in assay [3], in assay [6], in [11] and in assay [10] was “inactive” in each case. Besides, in assay [12], the activity (max response) was -4.78%.

`CC(C)[C@@H](CS(=O)(=O)C(C)C)N1C(=O)[C@@](C)(CC(=O)O)C[C@H](c2cccc(Cl)c2)[C@H]1c1ccc(Cl)cc1`: the Potency in assay [1] is 14.6 µM (active) and 16.6 µM (active); in [2], 1.66 µM (active); in assay [3] it was 2.09 µM (active); in assay [5], 0.209 µM (active); in assay [11], 0.933 µM (active); in assay [7], 4.17 µM (active).

`CC1(C)Cc2c(-c3ccccc3)c(-c3ccc(Cl)cc3)c(CC(=O)O)n2C1`: the Potency in assay [1] was 9.2 µM (active). Moreover, the Potency result in assay [2], in assay [3], in assay [5], in assay [6], in assay [11] and in assay [7] was “inactive” in each case. In addition, the Potency entry in assay [8] and in assay [9] was “inactive” throughout.

On to `Cc1cccc(C)c1OCC(=O)N[C@@H](Cc1ccccc1)[C@@H](O)C[C@H](Cc1ccccc1)NC(=O)[C@H](C(C)C)N1CCCNC1=O`, for which the Potency in assay [1] was 23.7 µM (active); in [10] it was 16.4 µM (active). The Potency entry in assay [2] and in assay [3] was “inactive” in each case.

Consider `CC(C)n1cnc2c(NCCCCCCNC(=O)OC(C)(C)C)nc(NCCO)nc21`, for which the Potency in [1] is 14.8 µM (active). The Potency result in [2], in assay [3], in [4], in assay [7] and in [10] was “inactive” each time.

In the case of `CO[C@H]1C[C@@H]2CC[C@@H](C)[C@@](O)(O2)C(=O)C(=O)N2CCCC[C@@H]2C(=O)O[C@H]([C@@H](C)C[C@@H]2CC[C@H](O)[C@H](OC)C2)CC(=O)[C@H](C)C=C(C)[C@@H](O)[C@@H](OC)C(=O)[C@H](C)C[C@H](C)C=CC=CC=C1C`, the Potency in [1] is 10.5 µM (active); in [10], 28.2 µM (active). In addition, the Potency entry in assay [2], in assay [3] and in [4] was “inactive” each time.

With `Clc1ccc(COC(Cn2ccnc2)c2ccc(Cl)cc2Cl)c(Cl)c1` (stereo not given), the Potency in assay [1] is 11.8 µM (active); in assay [12], 17.8 µM (active); in assay [10], 10 µM (active). Moreover, the Potency result in [2], in assay [3], in assay [4] and in assay [7] was “inactive” each time.

In the case of `C[C@@H](c1ncncc1F)[C@](O)(Cn1cncn1)c1ccc(F)cc1F`, the Potency result in [1], in [2], in [3], in [5], in assay [6] and in assay [11] was “inactive” throughout. In addition, the Potency entry in assay [7] and in assay [10] was “inactive” in each case. For the same compound, the activity (max response) in assay [12] was -12.4%.

Consider `COCCOc1ccc2c(c1)ncn2-c1ccc2cccc(N3CCC(N)CC3)c2n1`, for which the Potency was 11.6 nM (active) and 16.6 nM (active) in [1]; 18.7 µM (active) in assay [2]; 18.7 µM (active) in assay [3]; 14.8 µM (active) in [4]; 0.0935 µM (active) in assay [8]; 0.0264 µM (active) in assay [9]. Moreover, the Potency was 25.1 µM (active) in assay [12] and 12.6 µM (active) in [10].

`CCNC(=O)c1cc2c(-c3cc(OCCN4CCCC4)c(Cl)cc3Cl)nc(N)nc2s1`: the Potency was 0.162 µM (active) in assay [1]; 3.72 µM (active) in [2]; 4.69 µM (active) in [3]; 4.18 µM (active) in assay [4]; 2.96 µM (active) in assay [7]; 2.35 µM (active) in [9]. In addition, the Potency in [12] is 1.6 µM (active); in assay [10], 2.54 µM (active).

Turning to `c1cc(-c2cnn3cc(-c4ccc(OCCN5CCCCC5)cc4)cnc23)ccn1`, the Potency in [1] is 20.6 nM (active) and 20.9 nM (active); in assay [12], 11.2 µM (active); in assay [10], 12.6 µM (active). Besides, the Potency result in assay [2], in assay [3], in assay [6], in assay [7], in assay [8] and in assay [9] was “inactive” throughout.

In the case of `CC(C)c1cnn2c(NCc3ccccc3)cc(NCCCCCCN)nc12`, the figures for the Potency in assay [1] and in assay [10] were 14.8 µM (active) and 25.1 µM (active), respectively. Moreover, the Potency result in assay [2], in assay [3], in [6], in assay [11], in [7] and in [8] was “inactive” each time. Besides, the Potency result in [9] is “inactive”.
